In the library only some 17% were active in any assay of this set; here they are far more common.
TDP1 cell noCPT: qHTS for Inhibitors of human tyrosyl-DNA phosphodiesterase 1 (TDP1): qHTS in cells in absence of CPT; DT40 Tdp1-/- hTDP1 cells, no CPT, ATP luminescence, 48 h; Potency, µM (highest dose often 46.2 µM), for the others: top-dose activity change, negative = growth inhibition, actives largely listed as inhibitors; hit rate 15% among 420,000; AID 686978, 2013; further: on the % scale 0 is the no-effect control and ±100 the full control effect; nearly all actives have a fitted effect of over 55% in size
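Camptothecin absent (DMSO only). Human TDP1-complemented DT40 knockout cells, 400 cells/well, 37 °C for minimum 48 hr; ATP measured via CellTiter-Glo, 30 min dark incubation, luminescence.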
DT40 TDP1 CPT: qHTS for Inhibitors of human tyrosyl-DNA phosphodiesterase 1 (TDP1): qHTS in cells in presence of CPT | chicken DT40 Tdp1-/-;hTDP1 cells + 20 nM CPT, ATP luminescence, 48 h | AID 686979, 2013 | Potency, µM (doses to about 46.2 µM), for inactives: at the top dose activity change, negative = growth inhibition, most hits filed as inhibitors | hit rate 12% among 420,000; further: on the % scale 0 is the no-effect control and ±100 the full control effect; nearly all actives have a fitted effect of over 55% in size
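Chicken DT40 Tdp1-/- cells complemented with human TDP1, 400 cells/well, exposed to compounds plus 20 nM camptothecin for at least 48 h at 37 C; viability read as ATP content by CellTiter-Glo luminescence.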
ClpP mod: qHTS Assay for Activators of ClpP | hit rate 1.9% among 340,000 | ATP-dependent Clp protease proteolytic subunit (Bacillus subtilis (strain 168)), P80244 | purified B. subtilis ClpP, FRET peptide cleavage, 20 min | Potency, µM (doses to about 57.5 µM), for inactives: at the highest dose activity change, negative = active; active means well fitted falling curve with a large enough effect; inconclusive means small, poorly fitted or top-dose-only effect; inactive means no such curve, though single readings can be large or run the other way; further: the source files actives as falling curves though it sought activators and does not explain the sign; nearly all actives have a fitted effect of over 65% in size
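ClpP 10 microg/mL final, pH 8 Tris/KCl buffer with BSA, glycerol, Tween-20; compound pinned in; FRET-FV substrate; RT 20 min; Ex320/Em430; ΔFRET vs ADEP 5.8 microM, DMSO, no enzyme.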
TDP1 block: qHTS Assay for Inhibitors of Tyrosyl-DNA Phosphodiesterase (TDP1). Tyrosyl-DNA phosphodiesterase 1 (Homo sapiens), Q9NUW8. recombinant TDP1, AlphaScreen DNA substrate cleavage. Potency, µM (titrated, usually from 130 µM), for the others: at the top dose activity change, negative = inhibition, hits mostly inhibitors. hit rate 0.28% among 350,000; further: on the % scale 0 is the no-effect control and ±100 the full control effect; nearly all actives have a fitted effect of over 40% in size
Target sequence (Q9NUW8 whole entry, looked up): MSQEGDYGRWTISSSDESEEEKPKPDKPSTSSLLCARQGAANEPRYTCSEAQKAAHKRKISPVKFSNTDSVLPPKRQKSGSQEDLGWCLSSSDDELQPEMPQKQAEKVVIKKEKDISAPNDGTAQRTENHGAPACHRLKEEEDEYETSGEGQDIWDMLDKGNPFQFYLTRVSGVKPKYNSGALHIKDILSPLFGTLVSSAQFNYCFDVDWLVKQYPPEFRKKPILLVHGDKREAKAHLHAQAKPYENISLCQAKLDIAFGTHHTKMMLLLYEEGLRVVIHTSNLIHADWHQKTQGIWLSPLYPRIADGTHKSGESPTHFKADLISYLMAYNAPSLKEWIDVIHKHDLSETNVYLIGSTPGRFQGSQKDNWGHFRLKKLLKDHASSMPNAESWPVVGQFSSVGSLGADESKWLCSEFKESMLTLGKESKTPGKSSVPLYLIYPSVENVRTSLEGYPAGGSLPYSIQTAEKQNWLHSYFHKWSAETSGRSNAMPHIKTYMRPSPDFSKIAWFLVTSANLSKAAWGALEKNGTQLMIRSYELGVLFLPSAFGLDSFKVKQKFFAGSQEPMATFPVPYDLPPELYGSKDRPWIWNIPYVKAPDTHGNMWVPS
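Tdp1 1 nM final; 15 min RT w/ cpd; substrate 15 nM, 5 min; beads 10 ug/ml, 10 min; AlphaScreen read. Neg ctrl: no enzyme.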
ClpP inh valid: qHTS Assay for Activators of ClpP: Hit Validation of Inhibitors | shares compounds with ClpP mod | purified B. subtilis ClpP, FRET-FV substrate cleavage, 20 min | Potency, µM (series often up to 57.5 µM), inactives show at the highest dose activity change, negative = inhibition, usual class: inhibitors | hit rate 40% among 470 | AID 743245, 2014; further: on the % scale 0 is the no-effect control and ±100 the full control effect; nearly all actives have a fitted effect of over 70% in size
Active calls of the source: *; [ ] = another dose, or the depositor's remark. Unless noted, the call rests on the fitted dose curve; in most records, active means well fitted curve in the direction sought with a large enough effect; inconclusive means small, poorly fitted or top-dose-only effect, or another doubt; inactive means no such curve, though single readings can be large; an effect the other way counts as inactive or inconclusive. Potency means the concentration at half of the fitted maximal effect.

Screening CCOC(=O)C(O)(c1ccc(N(CC)S(=O)(=O)c2ccc(C)cc2)cc1)C(F)(F)F (configuration not stated) returned TDP1 cell noCPT inconclusive, DT40 TDP1 CPT -28%, ClpP mod -1% and TDP1 block -3%.
For Cc1ccc(CNC(=O)c2ccc(Nc3nc4ccccc4n4nnnc34)cc2)cc1 the results were TDP1 cell noCPT 15µM*, DT40 TDP1 CPT inconclusive, ClpP mod 130%, TDP1 block 0% and ClpP inh valid 2.7µM*.
`Cc1ccccc1OCC(=O)N1CCN(CCc2ccccn2)CC1` gave TDP1 cell noCPT -2%, DT40 TDP1 CPT 3%, ClpP mod 1% and TDP1 block 7%.
For O=C(NCCc1ccc(Cl)cc1)c1ccc(Nc2nc3ccccc3n3nnnc23)cc1 the results were TDP1 cell noCPT 10µM*, DT40 TDP1 CPT inconclusive, ClpP mod 119%, TDP1 block -2%[12.3 µM] and ClpP inh valid 22µM*.
`COc1ccc(S(=O)(=O)NC(CC(=O)N2CCC3(CC2)OCCO3)c2ccco2)cc1` (configuration not stated) gave TDP1 cell noCPT -19%, DT40 TDP1 CPT -1%, ClpP mod 2.8µM*, TDP1 block 2% and ClpP inh valid -2%.
`C[C@]12CC[C@H](O)C[C@H]1CCC1C2CC[C@]2(C)[C@@H](c3ccc(=O)oc3)C[C@H]3O[C@]132` (some centres not stated) gave TDP1 cell noCPT inconclusive, DT40 TDP1 CPT inconclusive and ClpP mod 0%.

Compound activity from PubChem.
